These results are taken from the supplement of paper PMC13380429.

Assay [1] has as its system Vero E6 infected with SARS-CoV-2. As to the kind of experiment: morphology score (similarity to uninfected cells); higher = more like uninfected cells. To be noted: 24 h.
Assay [2] has the same test system. As to the kind of experiment: SARS-CoV-2 infection rate relative to infected DMSO; higher = more infection, active = 60 or less. To be noted: 24 h.

Turning to `CC(=O)OC/C=C(C)/C=C/C=C(C)/C=C/C1=C(C)CCCC1(C)C` [retinyl-acetate] (10 µM), in assay [1], the morphology score was -0.227. Also, the SARS-CoV-2 infection rate in assay [2] is 113% (inactive).

On to `NC(=O)N1CCC(CC(=O)N2CCC([C@H]3c4ncc(Br)cc4CCc4cc(Cl)cc(Br)c43)CC2)CC1` [lonafarnib] (10 µM), for which the morphology score in assay [1] turned out to be 0.736. Besides, the SARS-CoV-2 infection rate in assay [2] was 43.5% (active).

In assay [1], `Cc1ccc(Sc2cncc3sc(C(N)=O)cc23)cc1` (10 µM) showed a morphology score of -0.153. The SARS-CoV-2 infection rate in assay [2] was 114% (inactive).

With `CC(C)NCC(O)c1ccc2ccccc2c1` (centres undefined) [pronethalol] (10 µM), the morphology score in assay [1] is -0.0652. For the same compound, in assay [2], the SARS-CoV-2 infection rate is 104% (inactive).

In turn, `CC1=C(/C=C/C(C)=C/C=C/C(C)=C/C=C/C=C(C)/C=C/C=C(C)/C=C/C2=C(C)C(=O)[C@@H](O)CC2(C)C)C(C)(C)C[C@H](O)C1=O` [astaxanthin] (10 µM) showed a morphology score in assay [1] of 0.0152. Moreover, the SARS-CoV-2 infection rate in assay [2] is 107% (inactive).

`Cc1ccc(NC(=O)CCCCCC(=O)Nc2ccccc2N)cc1` (0.833333 µM) gave a morphology score in assay [1] of -0.0538. Moreover, the SARS-CoV-2 infection rate in assay [2] is 103% (inactive).

As for `Nc1nc(NC2CC2)cc(-c2cccc(Cl)c2Cl)n1` (10 µM), the morphology score in assay [1] was found to be 0.121. Further, the SARS-CoV-2 infection rate in assay [2] was 97% (inactive).

In assay [1], `Cc1cc(O)c(C(=O)N[C@@H](C(=O)N[C@@H]2C(=O)N3C(C(=O)O)=C(CSc4nnnn4C)CS[C@H]23)c2ccc(O)cc2)cn1` [cefpiramide] (10 µM) showed a morphology score of 0.00194. The SARS-CoV-2 infection rate in assay [2] is 106% (inactive).

In turn, `O=C(c1cc(S(=O)(=O)Nc2ccccc2F)c(F)cc1Cl)N1CCN2CCC[C@@H]2C1` (10 µM) came in with a morphology score in assay [1] of 0.0625. Besides, the SARS-CoV-2 infection rate in assay [2] is 104% (inactive).

In turn, `COc1cccc(OCCCN)c1-c1cc(Nc2cnc(C#N)cn2)n[nH]1` (10 µM) registered a morphology score in assay [1] of -0.0952. Further, the SARS-CoV-2 infection rate in assay [2] was 103% (inactive).

The compound `Nc1ccn([C@@H]2O[C@@](CO)(CCl)[C@@H](O)[C@H]2F)c(=O)n1` (10 µM) yielded a morphology score in assay [1] of -0.0112. For the same compound, the SARS-CoV-2 infection rate in assay [2] was 104% (inactive).

Turning to `Nc1cc(N2CCCCC2)nc(N)[n+]1[O-]` [minoxidil] (10 µM), the morphology score in assay [1] is 0.0795. Moreover, the SARS-CoV-2 infection rate in assay [2] was 104% (inactive).
